Test results from ChEMBL document CHEMBL3988442, “University of Dundee, Small-Polar-MMV Screening Library” (2021).

What was measured:
[1] = target: T1, Aspartate--tRNA(Asp/Asn) ligase (Mycobacterium tuberculosis (strain ATCC 25618 / H37Rv)) (UniProt P9WFW3); test: Assay for Asp RNA synthetase-1 from Mycobacterium tuberculosis; format: functional; set-up: scale not given: direction of the effect not stated beside the values; details: 30 µM; note: in the data most compounds retested in dose-response had high values
T1 sequence (whole entry): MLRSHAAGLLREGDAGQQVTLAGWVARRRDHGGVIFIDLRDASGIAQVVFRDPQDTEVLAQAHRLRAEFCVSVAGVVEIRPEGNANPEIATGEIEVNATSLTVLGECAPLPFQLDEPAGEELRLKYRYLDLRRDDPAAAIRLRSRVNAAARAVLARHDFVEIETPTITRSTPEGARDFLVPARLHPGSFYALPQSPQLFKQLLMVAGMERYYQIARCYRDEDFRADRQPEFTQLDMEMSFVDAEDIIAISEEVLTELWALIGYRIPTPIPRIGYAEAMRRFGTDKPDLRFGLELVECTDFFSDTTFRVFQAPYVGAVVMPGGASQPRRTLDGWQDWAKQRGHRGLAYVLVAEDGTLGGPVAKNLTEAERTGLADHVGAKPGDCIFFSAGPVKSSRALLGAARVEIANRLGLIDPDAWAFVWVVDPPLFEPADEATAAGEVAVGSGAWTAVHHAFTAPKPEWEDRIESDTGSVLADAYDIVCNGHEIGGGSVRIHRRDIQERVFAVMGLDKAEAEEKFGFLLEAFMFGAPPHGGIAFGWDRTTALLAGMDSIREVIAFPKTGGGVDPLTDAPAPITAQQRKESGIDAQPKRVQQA

[2] = target: Shiga toxin 2 (Escherichia coli O157:H7) (UniProt P09385+P09386); test: E. coli 0.157:H7 Shiga Toxin SOP - stx2 screening assay; format: functional; set-up: scale not given: direction of the effect not stated beside the values; details: 30 µM

SMILES	Percent Effect [1] [%]	Percent Effect [2] [%]
Fc1cccc(-c2nc(CN3CCOC(Cn4cccn4)C3)co2)c1 (configuration not stated)	2.49	24.3
Cn1ccnc1CN1CC[C@@H](NS(C)(=O)=O)[C@@H]1Cc1cccnc1	-0.168	-4.31
COc1cccc(OCCNC(=O)CN2CCN(C)CC2C)c1 (configuration not stated)	-3.03	-14.9
COc1ncccc1NC(=O)C1CCS(=O)(=O)C1 (configuration not stated)	-3.61	-37.8
CCc1c(C(=O)N2CCCN(C(C)=O)CC2)cnn1C(C)(C)C	0.899	3.41
CCN(CC)C(=O)CN(C)C1CCc2ccccc21 (configuration not stated)	-4.5	14.4
N#Cc1ccccc1OCCN1CCC(N2CCNC2=O)CC1	-0.816	-50.9
CN(C)c1cc(CNC(=O)c2cn(-c3ccc(F)cc3)nn2)ccn1	1.09	6.86
COc1cccc(C)c1C(=O)N1C[C@@H](CN(C)C)[C@@H](CO)C1	0.951	-14.7
O=C(c1ccco1)N1C[C@H]2CCCN(Cc3cccs3)[C@H]2C1	6.24	-1.93
COC(=O)c1sccc1S(=O)(=O)NCC1(O)CCOc2ccccc21 (configuration not stated)	-2.1	6.1
Cc1cc(CN2CCN(C(=O)NCc3nc(C)cs3)CC2)on1	2.33	27.5
O=C1CC(c2cccs2)c2snc(C(=O)O)c2N1 (configuration not stated)	-3.23	-4.3
CCOC1COC2(CCN(S(=O)(=O)c3cccc(F)c3)CC2)C1 (configuration not stated)	16.4	-13
CC(=O)Nc1ccc(-n2ccc3nc(N4CCCC4)ncc3c2=O)cc1	4.09	-9.95
Cc1cccc(-c2ccc(C(=O)NCC3CCOC3)c(=O)[nH]2)c1 (configuration not stated)	7.65	15.2
Cc1nc(CN2CCN(C(=O)COCc3ccccc3)CC2)no1	-0.353	-1.66
Cc1ccc(C(=O)O)cc1S(=O)(=O)Nc1nn(-c2ccccc2)cc1C	5.61	3.87
CC(C)n1[nH]c(=O)c2c1NC(=O)CC2c1cccnc1 (configuration not stated)	-1.05	-6.55
COC[C@@H]1CC[C@H]2[C@H](CCN2S(=O)(=O)c2ccc(OC)cc2)O1	-2.58	1.36
O=C(Nc1ccc(N2CCCC2)nc1)N1CCc2sccc2C1	0.155	-146
Cc1nc(C2CCCN2CC(=O)NCCOc2ccccc2)no1 (configuration not stated)	1.81	-11.3
COc1c(CNCc2ccc(CN(C)C)cc2)c(C(C)C)nn1C	0.7	16.1

SMILES	Percent Effect [1] [%]	Percent Effect [2] [%]
O=C1NCCN1C1CCN(Cc2ccccn2)CC1	-1.42	-6.38
Cc1cc(-c2nn(C)c(Cl)c2CN2Cc3ccccc3C(O)C2)no1 (configuration not stated)	8.53	43.3
Cc1nc(CN2CCCC(NCCOCC(F)(F)F)C2)no1 (configuration not stated)	-8.65	-8.56
CCc1noc(C2CCCCN2C(=O)c2ccoc2C)n1 (configuration not stated)	-4.38	-33.6
COc1ccc(CC(=O)NC2(C)CCS(=O)(=O)C2)cc1F (configuration not stated)	4.95	-19.1
Cc1nccc(C2CN(Cc3cc[nH]n3)CCO2)n1 (configuration not stated)	-1.53	2.02
Cc1n[nH]c(C)c1NC(=O)CN1CCn2c(nnc2C(C)C)C1	0.173	13.2
CC(C)(C)C(=O)NCCC(=O)NC(C)(C)c1ccc2c(c1)OCCO2	1.41	-2.07
Cc1ccc(CC(=O)N2CCOC(c3nc(C(C)(C)C)n[nH]3)C2)cn1 (configuration not stated)	-0.39	-0.658
CC(C(=O)NCc1ccnc(N2CCCC2)c1)n1cncn1 (configuration not stated)	-2.83	27.3
COCCC(=O)N1CC[C@@H]2O[C@@H](C)C[C@H]2C1	-0.28	-0.0436
O=C(O)c1ccc(S(=O)(=O)Nc2ccc(Cl)c(F)c2)c(F)c1	-0.533	-14.1
CCc1nc(CN(C)C2CCN(CCc3ccccn3)C2)no1 (configuration not stated)	8.1	-35.9
Cn1ccnc1CN1CCN(CC(O)c2ccco2)CC1 (configuration not stated)	4.07	20
CCn1nccc1CNC(=O)C(C)n1cc2c(n1)c(C)nn2C (configuration not stated)	-5.02	-29.4
CC(NC(=O)N(C)Cc1ccc(Cl)s1)c1ccccn1 (configuration not stated)	-2.02	-6.3
O=C(NCCCN1CCCC1=O)Nc1ccc(Br)cc1Cl	-2.15	-11
O=C(c1cccs1)N1CCC2(C1)c1ccccc1S(=O)(=O)N2CC1CC1 (configuration not stated)	-6.49	6.62
O=S(=O)(CCN1CCOC(Cn2cccn2)C1)C(F)(F)F (configuration not stated)	8.08	191
c1ccc(-c2nc(CNC3CCc4ncnn4C3)co2)cc1 (configuration not stated)	-3.79	-10.8
O=C(c1ccc(N2CCCC2)nn1)N1CCCC(n2cccn2)C1 (configuration not stated)	3.23	23.7
COc1ccc(-c2nnc(SC(C)C(=O)NCC(C)C)[nH]2)c(OC)c1 (configuration not stated)	7.67	8.94
CCCNC(=O)CNc1cc(C(=O)N2CCSCC2)ccc1C	-2.64	-9.17
